The structures appear in SMILES notation. A number with no mark means an inactive call. Records with an inconclusive call do not appear. Active and inactive are the calls of the source. Unless noted, calls follow the shape of the dose curve; as a rule, active = well fitted curve in the direction sought with a large enough effect in the repeat runs; inconclusive = weak or mixed curves; inactive = no such curve, though single readings can be large; an effect the other way counts as inactive or inconclusive.

From PubChem BioAssay (Tox21) come the findings set out here.

The nature of assay [1]: qHTS assay for small molecules that induce genotoxicity in human embryonic kidney cells expressing luciferase-tagged ATAD5 (AID 651632). Also: nearly all actives have a fitted effect of over 15% in size. Also: potency is read from the fitted curve at half-maximal effect. The method in brief: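 A rise in luciferase signal from ATAD5-tagged HEK293T cells marks genetic stress. Cells were exposed to compounds for 16 hr at 37C, 5% CO2, then luciferase was quantified after a 30 min room-temperature incubation with Amplite.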

Assay [2] can be described thus: qHTS assay for small molecule agonists of the p53 signaling pathway - cell viability (AID 651633; calls by dose curve;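 also: p53RE-bla HCT reporter cells with a stable beta-lactamase p53 reporter; series mostly up to about 83 µM; nearly all actives have a fitted effect of over 30% in size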). In outline:
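p53RE-bla cells, seeded at 4,000 per well and rested 5 h at 37 C/5% CO2, received compounds in DMSO for 16 h at 37 C. CellTiter-Glo was then added, and luminescence was read after 30 min at room temperature to gauge cytotoxicity.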

The nature of assay [3]: qHTS assay for small molecules that induce genotoxicity in human embryonic kidney cells expressing luciferase-tagged ATAD5 - cell viability (AID 651634; calls by dose curve; also: nearly all actives have a fitted effect of over 25% in size). In outline:
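Cytotoxicity counter-readout: after 15.5 hr compound treatment at 37C, live-cell protease activity in ATAD5-luciferase HEK293T cells measured by CellTiter-Fluor fluorescence, 30 min development at 37C.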
On the technique in general: In qHTS, concentration-response curves come from the screen itself.

A short description of assay [4]: qHTS assay for small molecule disruptors of the mitochondrial membrane potential - cell viability (AID 720634; calls by dose curve;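 also: human HepG2 liver cancer cells; series mostly up to about 83 µM; nearly all actives have a fitted effect of over 20% in size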). In outline:
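Cytotoxicity was quantified from ATP content by CellTiter-Glo luminescence in the same wells as the MMP dye read-out. HepG2 (2,000 cells/well) were plated overnight and exposed to compounds for 1 hr at 37 C.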

Assay [5] can be described thus: qHTS assay to test for compound auto fluorescence at 590 nm (red) in HepG2 cells (AID 720674). In outline: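 Compound auto-fluorescence is scored relative to Rose Bengal sodium, measured at 540/590 nm in live HepG2 cultures after 1 hr compound contact (37 C, 5% CO2).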
A short description of assay [6]: qHTS assay to test for compound auto fluorescence at 535 nm (green) in HepG2 cells (AID 720675).
Assay [7] is described as follows: qHTS assay to test for compound auto fluorescence at 460 nm (blue) in HEK293 cells (AID 720678). The method in brief:
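Auto fluorescence in the blue band was quantified as triamterene equivalency. HEK293 cells were seeded at 2,000/well, dosed after a 4-5 hr attachment, and kept overnight at 37C before the 405/460 nm reading.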

Assay [8] in a line: qHTS assay to test for compound auto fluorescence at 590 nm (red) in HEK293 cells (AID 720679). The method in brief: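 Autofluorescence equivalency to Rose Bengal sodium, 540/590nm, in HEK293 cells exposed overnight to 23 nL compound per well.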
A short description of assay [9]: qHTS assay for small molecule disruptors of the mitochondrial membrane potential (AID 720635). Also: potency is read from the fitted curve at half-maximal effect. In outline:
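HepG2 cells (2,000/well) attached overnight at 37C, then took compound for 1 hr at 37C, 5% CO2. Mito-MPS dye was added for 30 min; fluorescence was read at 490/535 nm (monomers) and 540/590 nm (aggregates).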
% is scaled to controls: 0 for no effect and ±100 for the full control effect.

For `CCC/C=C/CO`, the Potency result in assay [1], in assay [2], in assay [3] and in assay [4] was “inactive” in each case. Moreover, the molecule was classed as inactive in assay [5], in assay [6], in [7] and in assay [8].
Turning to `CCC(=O)c1ccc2c(c1)N(CCCN(C)C)c1ccccc1S2`, the Potency result in [1], in assay [2], in assay [3] and in [4] was “inactive” each time. Moreover, the molecule was classed as inactive in [5], in [6], in assay [7] and in assay [8].
`CN1CCN(C2=Nc3ccccc3Oc3ccc(Cl)cc32)CC1`: the Potency result in [1], in [2], in assay [3] and in assay [4] was “inactive” each time. Moreover, the fluorescence, % of fluorescein control in assay [6] is -0.116% [at 18.6 µM]. For the same molecule, in assay [7], the fluorescence, % of triamterene is 0.0075% [at 18.6 µM]. Further, the fluorescence, % of fluorescent control in [8] was 0.151% [at 18.6 µM].
Consider `CN1[C@@H]2CC[C@H]1CC(OC(=O)c1c[nH]c3ccccc13)C2` (stereo partly drawn), for which the Potency result in assay [1], in assay [2], in assay [3], in [4] and in [9] was “inactive” throughout. For the same molecule, the outcome in [5], in [6], in assay [7] and in assay [8] was inactive.
As for `CN1CCC[C@@H]1Cc1c[nH]c2ccc(CCS(=O)(=O)c3ccccc3)cc12`, the Potency entry in assay [1], in assay [2], in assay [3], in [4] and in [9] was “inactive” throughout. For the same molecule, the outcome in assay [6], in assay [7] and in assay [8] was inactive.
On to `Cn1cnc2c(F)c(Nc3ccc(Br)cc3Cl)c(C(=O)NOCCO)cc21`, for which the Potency result in assay [1], in [2], in assay [3] and in assay [4] was “inactive” each time. For the same molecule, the result in assay [5], in [6], in assay [7] and in assay [8] was inactive.
`O=CCCc1ccccc1`: the Potency result in [1], in assay [2], in [3] and in assay [4] was “inactive” throughout. Further, the molecule was classed as inactive in assay [5], in [6], in [7] and in assay [8].
As to `CN(C)CCOc1ccccc1Cc1ccccc1`, the Potency result in assay [1], in assay [2], in [3] and in assay [4] was “inactive” throughout. Further, the Potency in [9] was 2.66 µM (active). Moreover, the outcome in [5], in assay [6], in [7] and in [8] was inactive.
Take `Cc1nc(-c2ccccn2)ncc1C(=O)Nn1cc(C)c2cc(F)ccc21`: the Potency result in assay [1], in assay [2], in assay [3], in [4] and in [9] was “inactive” in each case. Besides, the outcome in assay [5], in assay [6], in assay [7] and in assay [8] was inactive.
On to `CC1(O)CSC(C)(O)CS1` (stereo not drawn), for which the Potency result in assay [1], in [2], in assay [3] and in assay [4] was “inactive” throughout. The molecule was classed as inactive in [5], in assay [6], in assay [7] and in assay [8].
Regarding `CNCCC(Oc1ccccc1OC)c1ccccc1` (stereo not drawn), the Potency entry in [1], in assay [2], in [3], in [4] and in assay [9] was “inactive” throughout. Moreover, the result in assay [5], in assay [6], in assay [7] and in [8] was inactive.
Regarding `c1ccc(CN(CC2=NCCN2)c2ccccc2)cc1`, the Potency entry in assay [1], in [2], in assay [3], in [4] and in assay [9] was “inactive” throughout. The molecule was classed as inactive in assay [5], in assay [6], in assay [7] and in assay [8].
With `Cc1ccc([N+](=O)[O-])c(N)c1`, the Potency entry in assay [1], in [2], in assay [3], in assay [4] and in assay [9] was “inactive” each time. The call in [5], in assay [6], in [7] and in assay [8] was inactive.
In the case of `CCCCCCCOC(=O)CCC`, the Potency entry in [1], in [2], in [3], in [4] and in assay [9] was “inactive” throughout. The molecule was classed as inactive in assay [5], in assay [6], in assay [7] and in [8].
Consider `CC1(C)C(=O)N(Cl)C(=O)N1Br`, for which the Potency result in assay [1], in assay [2], in assay [3] and in assay [4] was “inactive” in each case. The result in assay [5], in assay [6], in assay [7] and in assay [8] was inactive.
In the case of `CCOc1ccc(OCC)c(Cl)c1`, the Potency result in assay [1], in assay [2], in assay [3] and in assay [4] was “inactive” each time. For the same molecule, the result in assay [5], in [6], in assay [7] and in assay [8] was inactive.
With `CC(=O)Oc1cc(C(C)C)c(OCCN(C)C)cc1C`, the Potency result in assay [1], in [2] and in assay [3] was “inactive” throughout. In assay [5], the fluorescence, relative to Rose Bengal is 0.0269% [at 18.6 µM]. Moreover, in assay [6], the fluorescence, % of fluorescein control is 0.0486% [at 18.6 µM]. Besides, the fluorescence, % of triamterene in [7] was -0.184% [at 18.6 µM]. For the same molecule, in [8], the fluorescence, % of fluorescent control is -0.192% [at 18.6 µM].
For `Cc1ccc(C(C)C)cc1O`, the Potency result in assay [1], in assay [2], in [3] and in assay [4] was “inactive” throughout. In addition, the Potency in assay [9] was 48.6 µM (active). For the same molecule, the molecule was classed as inactive in assay [5], in assay [6], in [7] and in assay [8].
Turning to `CC(C)C[C@H](NC(=O)OCC1c2ccccc2-c2ccccc21)C(=O)O`, the Potency in assay [1] was 12.2 µM (active). For the same molecule, the Potency entry in assay [2], in assay [3] and in assay [4] was “inactive” each time. The result in assay [5], in assay [6], in assay [7] and in [8] was inactive.
`Cc1nnc(SCC2=C(C(=O)O)N3C(=O)[C@@H](NC(=O)Cn4cnnn4)[C@H]3SC2)s1`: the Potency entry in assay [1], in assay [2], in assay [3], in assay [4] and in assay [9] was “inactive” throughout. Besides, the outcome in [5], in [6], in assay [7] and in [8] was inactive.
As for `Cc1ccc(C)c(N)c1`, the Potency entry in assay [1], in assay [2], in assay [3] and in [4] was “inactive” throughout. Moreover, the result in assay [5], in assay [6], in [7] and in assay [8] was inactive.
`CCOc1ccc(NC(N)=O)cc1`: the Potency entry in [1], in assay [2], in assay [3] and in [4] was “inactive” each time. The molecule was called inactive in assay [5], in assay [6], in assay [7] and in assay [8].
